Test results as given in the supplement of paper PMC10849652.
Targets with a hit are over-represented here; the source holds about 8,800 in all. About 0.5% of all pairs of compound and target were hits.

Experiments:
Experiment in all cases: log2 fold change, soluble protein after heating vs DMSO (PISA); higher = thermal stabilisation; K562 lysate, 10 uM; active = over 0.2 and 3.5 SD of the protein, either way, in both replicates (recomputed)
nilotinib = compound: Cc1cn(-c2cc(NC(=O)c3ccc(C)c(Nc4nccc(-c5cccnc5)n4)c3)cc(C(F)(F)F)c2)cn1 [nilotinib]
Procedure, shortened: (§1)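 K562 pellets were dounce-homogenised in PBS pH 7.4 containing 1 mM MgCl2, and the crude extract, at 1 mg/mL protein, was exposed to 10 μM compound for 30 min. Aliquots were heated for 3 min across 48°C-58°C, pooled, brought to 0.5% NP-40 at 4°C and spun at 21,000xg for 90 min, with the supernatant taken as soluble protein. TMTpro 16plex LC-MS/MS with equalised channel sums quantified that protein. Values are log-two fold changes in thermal stability relative to solvent controls, taken from duplicates.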

[1] = compound: Cc1nc(Nc2n[nH]c3c2CN(C(=O)N[C@H](CN(C)C)c2ccccc2)C3(C)C)c2sccc2n1
Procedure, shortened: as §1

dasatinib = compound: Cc1nc(Nc2ncc(C(=O)Nc3c(C)cccc3Cl)s2)cc(N2CCN(CCO)CC2)n1 [dasatinib]
Procedure, shortened: as §1

[2] = compound: Cc1ncc(-c2ccnc(Nc3ccc(S(C)(=O)=O)cc3)n2)n1C(C)C
Procedure, shortened: as §1

[3] = compound: Cn1cc(-c2ccc3c(c2)CCN3C(=O)Cc2cccc(C(F)(F)F)c2)c2c(N)ncnc21
Procedure, shortened: as §1

quisinostat = compound: Cn1cc(CNCC2CCN(c3ncc(C(=O)NO)cn3)CC2)c2ccccc21 [quisinostat]
Procedure, shortened: as §1

tipifarnib = compound: Cn1cncc1[C@@](N)(c1ccc(Cl)cc1)c1ccc2c(c1)c(-c1cccc(Cl)c1)cc(=O)n2C [tipifarnib]
Procedure, shortened: as §1

[4] = compound: NC(=O)Nc1cc(-c2cccc(F)c2)sc1C(=O)N[C@H]1CCCNC1
Procedure, shortened: as §1

[5] = compound: NC(=O)c1cnc(N[C@@H]2CCCC[C@@H]2N)nc1Nc1cccc(-n2nccn2)c1
Procedure, shortened: as §1

[6] = compound: NC1(c2ccc(-c3nc4ccn5c(=O)[nH]nc5c4cc3-c3ccccc3)cc2)CCC1
Procedure, shortened: as §1

[7] = compound: NCC(=O)Nc1ccc(-n2nc(C(F)(F)F)cc2-c2ccc3c(ccc4ccccc43)c2)cc1
Procedure, shortened: as §1

vorinostat = compound: O=C(CCCCCCC(=O)Nc1ccccc1)NO [vorinostat]
Procedure, shortened: as §1

silmitasertib = compound: O=C(O)c1ccc2c(c1)nc(Nc1cccc(Cl)c1)c1ccncc12 [silmitasertib]
Procedure, shortened: as §1

[8] = compound: O=C1NC(=O)C(c2cnc3ccccn23)=C1c1cn2c3c(cc(F)cc13)CN(C(=O)N1CCCCC1)CC2
Procedure, shortened: as §1

entospletinib = compound: c1cn2cc(-c3ccc4cn[nH]c4c3)nc(Nc3ccc(N4CCOCC4)cc3)c2n1 [entospletinib]
Procedure, shortened: as §1

Measured: log2 fold change

PUS3 (UniProt Q9BZE2)
inactive: nilotinib -0.019 | [1] 0.045 | dasatinib -0.063 | [2] -0.042 | [3] 0.145 | quisinostat 0.078 | tipifarnib -0.007 | [4] -0.003 | [5] 0.023 | [6] 0.075 | [7] 0.051 | silmitasertib 0.11 | [8] 0.017 | entospletinib -0.041
active: vorinostat -0.527

PXMP4 (UniProt Q9Y6I8)
Sequence of UniProt Q9Y6I8 (Q9Y6I8 whole entry, looked up): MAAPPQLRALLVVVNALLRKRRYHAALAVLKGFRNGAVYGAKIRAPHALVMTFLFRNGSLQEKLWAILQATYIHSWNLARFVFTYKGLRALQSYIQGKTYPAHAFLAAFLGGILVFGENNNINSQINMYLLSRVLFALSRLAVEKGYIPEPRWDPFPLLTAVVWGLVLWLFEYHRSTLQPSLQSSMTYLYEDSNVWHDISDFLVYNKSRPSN
inactive: nilotinib -0.011 | [1] 0.014 | dasatinib 0.078 | [2] 0.013 | [3] -0.092 | quisinostat -0.146 | [4] 0.018 | [5] -0.018 | [6] -0.215 | [7] 0.038 | vorinostat 0.295 | silmitasertib 0.134 | [8] 0.021 | entospletinib -0.004
active: tipifarnib 0.846

PTGS1 isoform 6 (UniProt P23219)
inactive: nilotinib 0.021 | [1] 0.058 | dasatinib 0.034 | [2] 0.043 | [3] 0.053 | quisinostat -0.04 | tipifarnib -0.039 | [4] 0.022 | [5] -0.008 | [6] 0.001 | [7] -0.013 | vorinostat 0.05 | silmitasertib -0.033 | [8] 0.003 | entospletinib -0.017

PGLS (UniProt O95336)
Sequence of UniProt O95336 (O95336 whole entry, looked up): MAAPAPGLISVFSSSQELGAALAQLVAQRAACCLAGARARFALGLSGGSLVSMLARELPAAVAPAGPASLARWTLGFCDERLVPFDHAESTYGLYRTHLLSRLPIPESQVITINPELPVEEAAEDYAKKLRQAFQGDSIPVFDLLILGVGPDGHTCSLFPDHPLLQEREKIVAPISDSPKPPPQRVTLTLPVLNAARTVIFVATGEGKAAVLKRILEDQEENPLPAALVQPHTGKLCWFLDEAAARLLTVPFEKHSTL
inactive: nilotinib 0.008 | [1] -0.021 | dasatinib 0.001 | [2] 0.168 | [3] 0.022 | quisinostat 0.017 | tipifarnib -0.013 | [4] -0.017 | [5] -0.073 | [6] 0.014 | [7] -0.08 | vorinostat 0.079 | silmitasertib -0.034 | [8] 0.072 | entospletinib 0.003

PCIF1 (UniProt Q9H4Z3)
active: [3] -0.439
inactive: nilotinib 0.018 | [1] -0.089 | dasatinib 0.118 | [2] 0.011 | quisinostat 0.019 | tipifarnib 0.015 | [4] -0.016 | [5] -0.006 | [6] 0.022 | [7] -0.018 | vorinostat -0.011 | silmitasertib 0.112 | [8] 0.036 | entospletinib 0.085

PDIA4 (UniProt P13667)
inactive: nilotinib 0.008 | [1] -0.006 | dasatinib 0.006 | [2] 0.014 | [3] 0.004 | quisinostat 0.154 | tipifarnib 0.029 | [4] -0.004 | [5] -0.02 | [6] 0.008 | [7] 0.001 | vorinostat 0.119 | silmitasertib -0.011 | [8] 0.021 | entospletinib 0.004

PCF11 (UniProt O94913)
Sequence of UniProt O94913 (O94913 whole entry, looked up): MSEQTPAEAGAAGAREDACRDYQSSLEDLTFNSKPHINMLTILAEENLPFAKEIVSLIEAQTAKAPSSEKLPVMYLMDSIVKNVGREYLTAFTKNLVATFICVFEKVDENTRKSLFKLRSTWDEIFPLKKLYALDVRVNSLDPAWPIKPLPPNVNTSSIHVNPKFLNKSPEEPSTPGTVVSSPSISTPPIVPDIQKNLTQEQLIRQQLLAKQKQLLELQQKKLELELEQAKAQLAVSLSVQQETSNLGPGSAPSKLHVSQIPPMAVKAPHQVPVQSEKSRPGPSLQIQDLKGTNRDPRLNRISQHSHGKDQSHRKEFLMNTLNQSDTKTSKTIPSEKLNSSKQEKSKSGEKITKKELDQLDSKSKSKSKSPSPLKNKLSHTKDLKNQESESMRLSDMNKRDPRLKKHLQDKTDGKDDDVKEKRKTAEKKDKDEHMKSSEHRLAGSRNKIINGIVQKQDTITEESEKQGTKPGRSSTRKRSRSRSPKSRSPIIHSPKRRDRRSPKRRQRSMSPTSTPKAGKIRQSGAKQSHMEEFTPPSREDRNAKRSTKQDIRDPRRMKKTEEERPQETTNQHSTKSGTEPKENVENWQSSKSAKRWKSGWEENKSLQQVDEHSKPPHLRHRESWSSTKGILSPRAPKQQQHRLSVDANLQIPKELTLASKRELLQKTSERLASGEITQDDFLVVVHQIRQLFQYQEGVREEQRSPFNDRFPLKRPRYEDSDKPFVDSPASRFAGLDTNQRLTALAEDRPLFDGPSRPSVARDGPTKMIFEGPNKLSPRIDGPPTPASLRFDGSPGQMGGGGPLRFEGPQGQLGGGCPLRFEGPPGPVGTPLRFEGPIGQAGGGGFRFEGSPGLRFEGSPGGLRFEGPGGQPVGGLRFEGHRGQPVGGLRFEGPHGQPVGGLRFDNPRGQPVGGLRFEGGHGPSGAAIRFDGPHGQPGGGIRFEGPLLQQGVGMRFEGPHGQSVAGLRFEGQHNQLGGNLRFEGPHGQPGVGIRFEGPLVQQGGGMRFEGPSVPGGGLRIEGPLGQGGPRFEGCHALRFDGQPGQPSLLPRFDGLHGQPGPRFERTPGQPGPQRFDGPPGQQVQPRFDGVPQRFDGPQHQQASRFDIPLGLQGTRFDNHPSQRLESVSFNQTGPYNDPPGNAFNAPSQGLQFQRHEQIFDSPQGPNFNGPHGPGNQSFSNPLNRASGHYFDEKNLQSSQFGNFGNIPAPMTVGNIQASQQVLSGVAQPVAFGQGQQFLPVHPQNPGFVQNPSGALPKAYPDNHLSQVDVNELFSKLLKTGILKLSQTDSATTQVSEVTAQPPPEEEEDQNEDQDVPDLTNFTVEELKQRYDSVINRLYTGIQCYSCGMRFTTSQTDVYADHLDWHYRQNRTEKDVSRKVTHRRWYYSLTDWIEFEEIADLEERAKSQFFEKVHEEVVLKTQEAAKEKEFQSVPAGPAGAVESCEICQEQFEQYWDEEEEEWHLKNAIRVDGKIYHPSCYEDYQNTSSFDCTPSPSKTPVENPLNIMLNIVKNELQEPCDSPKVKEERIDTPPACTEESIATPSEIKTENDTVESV
active: vorinostat -0.339
inactive: nilotinib -0.003 | [1] -0.001 | dasatinib -0.042 | [2] 0.023 | [3] -0.017 | quisinostat -0.004 | tipifarnib -0.029 | [4] 0.019 | [5] -0.013 | [6] -0.012 | [7] 0.043 | silmitasertib -0.023 | [8] -0.001 | entospletinib 0.016

PRMT8 (UniProt Q9NR22)
inactive: nilotinib 0.007 | [1] -0.021 | dasatinib -0.039 | [2] -0.01 | [3] -0.023 | quisinostat -0.057 | tipifarnib 0.036 | [4] 0.034 | [5] -0.023 | [6] -0.056 | [7] 0.067 | vorinostat -0.157 | silmitasertib -0.018 | [8] -0.017 | entospletinib 0.002

POLR3E (UniProt Q9NVU0)
active: vorinostat -0.263
inactive: nilotinib 0.017 | [1] -0.054 | dasatinib -0.035 | [2] -0.018 | [3] 0.018 | quisinostat -0.023 | tipifarnib 0.04 | [4] 0.037 | [5] 0.009 | [6] -0.001 | [7] -0.017 | silmitasertib -0.023 | [8] 0.027 | entospletinib -0.004

PRKRA (UniProt O75569)
inactive: nilotinib 0 | [1] -0.001 | dasatinib -0.01 | [2] 0.034 | [3] 0.029 | quisinostat -0.058 | tipifarnib 0.016 | [4] 0.036 | [5] 0.012 | [6] -0.043 | [7] 0.023 | silmitasertib -0.022 | [8] 0.024 | entospletinib 0.041
active: vorinostat -0.773

PTPN7 isoform 3 (UniProt P35236)
Sequence of UniProt P35236 (P35236 whole entry, looked up): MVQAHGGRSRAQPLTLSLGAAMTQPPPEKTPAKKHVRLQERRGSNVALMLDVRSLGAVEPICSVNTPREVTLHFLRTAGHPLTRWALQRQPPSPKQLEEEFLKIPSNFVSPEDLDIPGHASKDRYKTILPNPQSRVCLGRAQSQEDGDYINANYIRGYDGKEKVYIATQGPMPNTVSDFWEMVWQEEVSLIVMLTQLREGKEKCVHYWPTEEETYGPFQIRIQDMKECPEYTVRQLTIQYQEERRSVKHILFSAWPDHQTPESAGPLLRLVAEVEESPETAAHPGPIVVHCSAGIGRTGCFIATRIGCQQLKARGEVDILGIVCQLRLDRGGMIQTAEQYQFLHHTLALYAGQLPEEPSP
active: vorinostat -0.491
inactive: nilotinib -0.03 | [1] 0.017 | dasatinib -0.088 | [2] -0.021 | [3] 0.064 | quisinostat 0.008 | tipifarnib 0.054 | [4] -0.006 | [5] -0.015 | [6] -0.043 | [7] 0.031 | silmitasertib 0.01 | [8] -0.044 | entospletinib -0.008

PTMA (UniProt P06454)
inactive: nilotinib 0.008 | [1] -0.046 | dasatinib 0.056 | [2] 0.019 | [3] -0.025 | quisinostat 0.047 | tipifarnib 0.045 | [4] 0.017 | [5] 0.032 | [6] -0.006 | [7] -0.002 | vorinostat 0.093 | silmitasertib -0.036 | [8] 0.023 | entospletinib -0.025

PLEKHF1 (UniProt Q96S99)
inactive: nilotinib -0.03 | [1] -0.028 | dasatinib -0.016 | [2] 0.012 | [3] -0.027 | quisinostat -0.009 | tipifarnib -0.012 | [4] 0.021 | [5] -0.002 | [6] -0.023 | [7] -0.019 | silmitasertib 0.07 | [8] -0.014 | entospletinib 0.014
active: vorinostat -0.272

PFKFB3 isoform 4 (UniProt Q16875)
inactive: nilotinib 0.018 | [1] -0.023 | dasatinib -0.088 | [2] -0.021 | [3] 0.075 | quisinostat -0.012 | tipifarnib 0.01 | [4] -0.025 | [5] -0.192 | [6] -0.001 | [7] 0.025 | silmitasertib 0.108 | [8] 0.017 | entospletinib -0.006
active: vorinostat -0.34

PRC1 (UniProt O43663)
active: vorinostat -0.387
inactive: nilotinib 0.013 | [1] -0.008 | dasatinib -0.012 | [2] -0.007 | [3] 0.05 | quisinostat -0.035 | tipifarnib -0.011 | [4] 0.009 | [5] -0.002 | [6] -0.044 | [7] 0.012 | silmitasertib 0.046 | [8] -0.02 | entospletinib 0.023

PCBP2 isoform 8 (UniProt Q15366)
Sequence of UniProt Q15366 (Q15366 whole entry, looked up): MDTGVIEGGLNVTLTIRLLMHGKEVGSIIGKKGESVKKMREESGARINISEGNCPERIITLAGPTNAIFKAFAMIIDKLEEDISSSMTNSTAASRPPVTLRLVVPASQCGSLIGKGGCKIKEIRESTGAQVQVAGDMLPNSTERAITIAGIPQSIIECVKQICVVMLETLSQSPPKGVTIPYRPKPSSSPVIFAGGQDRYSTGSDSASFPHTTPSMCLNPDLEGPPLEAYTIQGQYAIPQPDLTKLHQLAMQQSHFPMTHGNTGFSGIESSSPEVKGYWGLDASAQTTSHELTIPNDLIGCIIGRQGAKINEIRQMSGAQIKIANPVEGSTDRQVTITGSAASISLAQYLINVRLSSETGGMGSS
inactive: nilotinib 0.059 | [1] 0.069 | dasatinib -0.057 | [2] 0.04 | [3] 0.003 | quisinostat 0.133 | tipifarnib 0.015 | [4] 0.055 | [5] -0.091 | [6] -0.049 | [7] -0.06 | silmitasertib -0.037 | [8] 0.054 | entospletinib -0.091
active: vorinostat -0.489

PRRC2A (UniProt P48634)
inactive: nilotinib -0.044 | [1] 0.01 | dasatinib 0.004 | [2] 0.002 | [3] -0.003 | quisinostat 0.015 | tipifarnib -0.036 | [4] 0.059 | [5] -0.011 | [6] 0.02 | [7] 0.012 | vorinostat 0.108 | silmitasertib -0.026 | [8] -0.018 | entospletinib -0.003

PEX2 (UniProt P28328)
Sequence of UniProt P28328 (P28328 whole entry, looked up): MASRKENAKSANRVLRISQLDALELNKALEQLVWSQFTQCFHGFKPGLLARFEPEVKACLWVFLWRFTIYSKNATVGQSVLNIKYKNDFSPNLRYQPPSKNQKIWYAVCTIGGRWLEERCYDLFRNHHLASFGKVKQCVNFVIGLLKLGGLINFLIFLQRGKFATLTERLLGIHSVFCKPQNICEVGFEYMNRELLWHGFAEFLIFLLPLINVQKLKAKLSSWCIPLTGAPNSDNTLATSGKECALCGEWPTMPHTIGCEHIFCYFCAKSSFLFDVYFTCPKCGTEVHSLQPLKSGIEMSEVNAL
inactive: nilotinib 0.059 | [1] -0.158 | dasatinib -0.078 | [2] -0.041 | [3] 0.039 | quisinostat 0.054 | tipifarnib 0.048 | [4] 0.143 | [5] 0.116 | [6] -0.106 | [7] -0.055 | vorinostat -0.25 | silmitasertib 0.042 | [8] 0.043

PDCD10 (UniProt Q9BUL8)
inactive: nilotinib 0.006 | [1] 0.121 | dasatinib 0.077 | [2] 0.03 | [3] 0.013 | quisinostat -0.053 | tipifarnib -0.005 | [4] 0.114 | [5] -0.018 | [6] 0.004 | [7] -0.009 | vorinostat 0.158 | silmitasertib -0.001 | [8] -0.037 | entospletinib 0.011

PDCD6IP (UniProt Q8WUM4)
Sequence of UniProt Q8WUM4 (Q8WUM4 whole entry, looked up): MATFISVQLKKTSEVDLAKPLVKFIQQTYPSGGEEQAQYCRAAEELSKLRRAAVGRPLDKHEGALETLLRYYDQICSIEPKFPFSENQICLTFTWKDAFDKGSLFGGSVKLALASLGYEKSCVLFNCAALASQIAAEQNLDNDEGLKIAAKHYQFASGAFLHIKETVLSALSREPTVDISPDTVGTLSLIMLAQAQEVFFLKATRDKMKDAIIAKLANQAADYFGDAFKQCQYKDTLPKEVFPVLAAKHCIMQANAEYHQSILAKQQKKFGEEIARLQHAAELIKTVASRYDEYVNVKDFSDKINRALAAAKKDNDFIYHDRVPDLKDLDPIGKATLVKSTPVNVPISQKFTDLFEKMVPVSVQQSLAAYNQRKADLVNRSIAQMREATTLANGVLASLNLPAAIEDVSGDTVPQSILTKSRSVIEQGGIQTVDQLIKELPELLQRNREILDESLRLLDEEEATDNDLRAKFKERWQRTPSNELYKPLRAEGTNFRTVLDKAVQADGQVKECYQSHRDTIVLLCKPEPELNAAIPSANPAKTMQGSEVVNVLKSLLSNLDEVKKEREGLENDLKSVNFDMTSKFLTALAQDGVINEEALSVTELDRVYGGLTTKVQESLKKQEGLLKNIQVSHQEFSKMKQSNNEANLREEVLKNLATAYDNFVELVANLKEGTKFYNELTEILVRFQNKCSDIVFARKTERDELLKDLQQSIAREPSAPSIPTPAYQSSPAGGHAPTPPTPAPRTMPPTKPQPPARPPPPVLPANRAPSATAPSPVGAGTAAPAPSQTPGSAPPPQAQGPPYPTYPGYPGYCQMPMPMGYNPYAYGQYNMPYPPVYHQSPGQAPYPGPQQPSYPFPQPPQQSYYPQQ
inactive: nilotinib 0.059 | [1] -0.045 | dasatinib -0.023 | [2] -0.006 | [3] 0.049 | quisinostat 0.001 | tipifarnib 0.06 | [4] 0 | [5] -0.058 | [6] -0.032 | [7] 0.065 | silmitasertib -0.005 | [8] 0.009 | entospletinib -0.009
active: vorinostat -0.332

PTK2 (UniProt Q05397)
Sequence of UniProt Q05397 (Q05397 whole entry, looked up): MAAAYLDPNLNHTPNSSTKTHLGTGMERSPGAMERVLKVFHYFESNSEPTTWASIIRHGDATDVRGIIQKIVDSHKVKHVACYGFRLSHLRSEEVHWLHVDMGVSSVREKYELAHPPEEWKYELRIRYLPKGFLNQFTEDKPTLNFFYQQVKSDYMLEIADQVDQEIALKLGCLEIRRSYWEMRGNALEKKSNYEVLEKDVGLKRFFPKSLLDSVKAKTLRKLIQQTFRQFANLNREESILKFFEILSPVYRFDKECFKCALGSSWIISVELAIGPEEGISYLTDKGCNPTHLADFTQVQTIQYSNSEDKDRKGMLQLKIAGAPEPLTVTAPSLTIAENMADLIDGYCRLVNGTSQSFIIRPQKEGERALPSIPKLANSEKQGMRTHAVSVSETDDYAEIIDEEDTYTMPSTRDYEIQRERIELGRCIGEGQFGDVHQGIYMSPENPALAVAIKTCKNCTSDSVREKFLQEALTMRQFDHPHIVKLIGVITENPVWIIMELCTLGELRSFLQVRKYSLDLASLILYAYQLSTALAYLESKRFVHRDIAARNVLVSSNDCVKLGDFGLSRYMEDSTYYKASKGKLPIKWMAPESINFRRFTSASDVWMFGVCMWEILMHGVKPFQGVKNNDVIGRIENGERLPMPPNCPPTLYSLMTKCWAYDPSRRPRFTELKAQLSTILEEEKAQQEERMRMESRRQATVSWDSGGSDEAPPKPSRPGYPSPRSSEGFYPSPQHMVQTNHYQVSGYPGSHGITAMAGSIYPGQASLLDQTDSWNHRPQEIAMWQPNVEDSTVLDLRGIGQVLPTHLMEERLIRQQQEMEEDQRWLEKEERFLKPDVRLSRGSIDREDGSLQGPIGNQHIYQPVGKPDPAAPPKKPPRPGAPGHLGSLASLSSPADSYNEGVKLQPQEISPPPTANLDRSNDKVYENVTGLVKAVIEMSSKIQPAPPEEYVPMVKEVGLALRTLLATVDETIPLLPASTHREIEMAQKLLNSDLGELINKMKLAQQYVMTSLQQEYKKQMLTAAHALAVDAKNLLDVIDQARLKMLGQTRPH
inactive: nilotinib -0.032 | [1] 0.235 | dasatinib 0.083 | [2] 0.078 | [3] 0.18 | quisinostat -0.038 | tipifarnib -0.046 | [4] 0.373 | [5] 0.081 | [6] 0.021 | [7] -0.017 | vorinostat -0.137 | silmitasertib 0 | [8] -0.056 | entospletinib 0.175
